Compound activity as filed in PubChem.
Shiga toxin inh: Shiga toxin inhibition. Vero cells, Shiga toxin protein synthesis inhibition reporter. inhibition, % at 38.7 µM. 9.2% of 290,000 active. AID 2315; in the data active = inhibition mostly above about 28%, no sharp cut-off; inactive = mostly below about 43%
Pf growth 48h: inhibits P. falciparum growth in the first generation, 48 h | P. falciparum luciferase growth in erythrocytes, 48 h | Potency, µM (doses to about 28.7 µM), usual class: inhibitors | 5.9% of 310,000 active
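Erythrocytes infected with P. falciparum carrying an integrated firefly luciferase reporter (2% hematocrit, 0.1% parasitemia final) were exposed to compounds in RPMI 1640 with 0.5% Albumax at 37 C, 5% CO2. Growth inhibition was scored as reduced luminescence.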
NS1 function inh: inhibitors of influenza NS1 protein function; Potency, µM (doses to about 46.1 µM); 0.4% of 270,000 active; calls by dose curve; also: actives are rising curves; nearly all actives have a fitted effect of over 50% in size
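Recovery from NS1-induced slow growth read by OD600 in budding yeast switched to galactose assay medium (pH 6.0, -URA) at 1:100 dilution. Compound 23 nl per well; the matching strain lacking NS1 serves as control.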
Pf growth 96h: inhibits malaria parasite growth, 96 h; P. falciparum luciferase reporter growth, 96 h; Potency, µM (highest dose often 28.7 µM), hits mostly inhibitors; 6.9% of 320,000 active; AID 504834
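Compounds incubated with erythrocytes infected by luciferase-expressing P. falciparum (2% hematocrit, 0.05% parasitemia final) for 96 hours, 37 C in 5% CO2. Growth inhibition scored as decreased luciferase luminescence.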
CHX counter: counter-screen for Shiga toxin inhibitors: cycloheximide protein synthesis inhibition. 12% of 300,000 active. cell reporter, cycloheximide protein synthesis inhibition counterscreen. max response, %; in the data active = max response mostly above about 13%, no sharp cut-off; inactive = mostly below about 14%; also: read at 38.3 µM for the half of the compounds with a filed dose
Each line names hits and unclear results; the compound was inactive in the other large screens. Hits are enriched below; roughly 21% of the tested compounds scored in any of these assays. Unless noted, calls follow the shape of the dose curve; as a rule, active = well fitted inhibition curve with a large enough effect; inconclusive = small, poorly fitted or top-dose-only effect, or another doubt; inactive = no such curve, though single readings can be large or run the other way.

CCOc1ccc(C(=O)Nc2nnn(CC)n2)cc1	Shiga toxin inh 75.3, CHX counter 35.6 (no result: Pf growth 96h)
Nc1cccc(-c2cn(-c3cc4cc(C#CC5(O)CCCCC5)ccc4oc3=O)nn2)c1	none (no result: Shiga toxin inh, NS1 function inh, CHX counter)
Cc1ccccc1N1CCN(C(=S)c2ccc(-c3cccc([N+](=O)[O-])c3)o2)CC1	Pf growth 48h 10.4µM, Pf growth 96h inconclusive (no result: NS1 function inh)
NC(=S)N/N=C/C=C/c1ccccc1	Pf growth 48h inconclusive, Pf growth 96h inconclusive
Cc1cnc(NC(=O)c2cccs2)s1	Shiga toxin inh 67.3, CHX counter 28.8
O=C(CC1(O)C(=O)Nc2ccccc21)c1ccc(-n2cnnn2)cc1 (centres undefined)	Pf growth 96h inconclusive, CHX counter 24 (no result: NS1 function inh)
Cn1ccc(NC(=O)CCl)n1	Pf growth 48h inconclusive, CHX counter 29.5 (no result: NS1 function inh)
Cn1c(=O)oc2cc(S(=O)(=O)NCCC(=O)Nc3ccc4c(c3)OCCO4)ccc21	CHX counter 20 (no result: Pf growth 96h)
Cc1ccc(S(=O)(=O)c2nc(S(=O)(=O)c3ccc(C)cc3)c(N3CCN(CCO)CC3)s2)cc1	Pf growth 48h 5.2µM
Cc1ccccc1NC(=O)c1c(C)nc(SCC(=O)OCc2ccccc2)c(C#N)c1-c1ccc(F)cc1	Pf growth 48h 13µM, Pf growth 96h inconclusive
Cc1occc1-c1nnc(SCC(=O)NCc2cccs2)n1CC1CCCO1 (centres undefined)	Pf growth 48h inconclusive, Pf growth 96h 5.22µM
Cc1nc2cc(NC(=O)N3c4ccccc4CC3C)ccc2o1 (centres undefined)	Shiga toxin inh 73, CHX counter 42 (no result: Pf growth 96h)
COc1ccc(C(=O)OC(C(=O)c2ccccc2)c2ccccc2)cc1 (centres undefined)	Pf growth 48h inconclusive, Pf growth 96h inconclusive
COc1ccc(OCCCC(=O)Nc2ccc3c(c2)OCO3)cc1	Pf growth 96h inconclusive
Cc1cccc(/C=N/NC(=O)c2cc3c(s2)-c2ccccc2CC3)c1	Pf growth 48h inconclusive
CN1CCN(c2ccc(NC(=O)c3ccc(-c4ccc(Cl)cc4)o3)cc2)CC1	Pf growth 48h 2.94µM, Pf growth 96h inconclusive
COC(=O)c1ccc(CNC(=O)CSc2nnc(COc3ccccc3)n2C)o1	none
COC(=O)Nc1ccc(S(=O)(=O)N2CCCc3cccc(O)c32)cc1	none
CCCOC(=O)c1ccc(NC(=O)CSC2=Nc3ccccc3C3CC=NN23)cc1 (centres undefined)	none (no result: Pf growth 48h)
COc1cccc(C(=O)NCC2(c3ccc(OC)c(OC)c3)CCCC2)c1	none
COc1cc2c(cc1OC)C(C(=O)Nc1ccc3c(c1)OCCO3)C(c1cccnc1)N(C)C2=O (centres undefined)	Pf growth 48h 7.4µM, Pf growth 96h inconclusive
CC(C)(CO)NC(=O)Nc1ccc(Cl)c(Cl)c1	none
CC(C)COP(=O)(c1ccc(N(C)C)cc1)C(O)c1ccc(Br)cc1 (centres undefined)	Pf growth 48h inconclusive, Pf growth 96h 10.4µM
O=C(CSc1ccc(-c2ccc(F)cc2)nn1)N1CCN(c2ccccc2)CC1	none
Cc1cnc(-c2nnc(N(C)C(=O)c3cccnc3)s2)cn1	Pf growth 96h inconclusive
CCOC(=O)C1(C(C)C)Oc2ccccc2C(c2ccc(OC)cc2)=C1C(=O)OC (centres undefined)	none (no result: Pf growth 48h, NS1 function inh, Pf growth 96h)
O=C(Nc1ncc([N+](=O)[O-])s1)c1ccccc1Br	Shiga toxin inh 65.1, Pf growth 96h inconclusive, CHX counter 49.6
CC(C)[C@]1(Cl)CC[C@@H]2[C@]3(C)CCC[C@@](C)(C(=O)O)[C@H]3C[C@H](Cl)[C@@]2(Cl)[C@H]1Cl	none (no result: Shiga toxin inh, Pf growth 48h, Pf growth 96h, CHX counter)
COc1cc(OC)cc(-c2c(-c3cccs3)c3cc(-c4cnc(OC)nc4)ccc3n2C)c1	Pf growth 48h 1.9µM, Pf growth 96h 3.3µM (no result: Shiga toxin inh, NS1 function inh, CHX counter)
CC(C)CCNC(=O)C1CCN(S(=O)(=O)c2ccc(-n3cnnn3)cc2)CC1	none
CCOc1cc(C(=O)O)cc(Cl)c1OCC#N	Pf growth 96h 7.38µM
Cc1c(Br)c([N+](=O)[O-])nn1CC(=O)NCc1cccs1	none
O=C(CCc1nc(-c2ccc(Cl)cc2)no1)NC1CCCCC1	none
CCCCC(CC)C(=O)NCCCN1CCN(CCCNC(=O)C(CC)CCCC)CC1 (centres undefined)	Pf growth 48h 5.9µM
Cc1ccc(C(=O)NC=C(Cl)Cl)cc1	Shiga toxin inh 84, CHX counter 26 (no result: Pf growth 96h)
CCOc1ccccc1N1C(=O)CC(Sc2n[nH]c(-c3ccccc3)n2)C1=O (centres undefined)	none
CCCOP(=O)(c1ccccc1)c1ccccc1	none
COc1ccc(-c2noc(CCC(=O)Nc3cc(Cl)c(OC)cc3OC)n2)cc1	Shiga toxin inh 45.8, Pf growth 96h inconclusive, CHX counter 41.3 (no result: Pf growth 48h)
O=C1c2ccccc2S(=O)(=O)N1CC(O)COc1ccc(Cl)cc1 (centres undefined)	Pf growth 96h 6.6µM
C=CCC1C=C(C)CC(CC=C)N1 (centres undefined)	Pf growth 96h inconclusive (no result: NS1 function inh)
Cc1occc1-c1nnc(SCC(=O)c2ccccc2)n1CC1CCCO1 (centres undefined)	Pf growth 48h inconclusive, NS1 function inh inconclusive, CHX counter 20.1
Cc1cc(C)c2nc(/N=C(\N)NC(=O)Nc3ccccc3)nc(C)c2c1	Pf growth 48h 1.9µM, NS1 function inh inconclusive, Pf growth 96h 13µM
CSCC[C@H](NC(=O)Nc1ccc(OC(F)(F)F)cc1)C(=O)O	none
CON1C(=O)C(=O)N(OC)C(C)(C)C1(C)C	none
Cc1nc(Sc2nnnn2C)c2c3c(sc2n1)CCC3	none (no result: Pf growth 48h)
CCOC(=O)c1c(-c2ccc(C)o2)csc1NC(=S)NC(=O)c1ccc(F)cc1	Pf growth 48h 8.3µM, Pf growth 96h 7.4µM
Cc1ccc(OCCNC(=O)c2ccccc2O)cc1	Pf growth 48h inconclusive, Pf growth 96h inconclusive, CHX counter 12
O=C(COc1ccc(N2C(=O)c3ccccc3C2=O)cc1)c1ccccc1	none
O=C(Cn1c(=O)oc2ccc(Cl)cc21)NC1CCCCC1	Pf growth 96h 9.28µM
Cc1cc(C)cc(N(CCC#N)C(=O)CSc2ncnc3sccc23)c1	Pf growth 48h 12µM, Pf growth 96h inconclusive (no result: Shiga toxin inh, NS1 function inh, CHX counter)
CCc1ncc(CO)n1Cc1cccc2ccccc12	none (no result: Shiga toxin inh, Pf growth 48h, Pf growth 96h, CHX counter)
CCCCN(CC)CCCNC(=O)c1cc2cc3ccc(C)cc3nc2o1	none
CCCCNC(=O)CCn1nc(-c2ccccc2)ccc1=O	NS1 function inh inconclusive, Pf growth 96h inconclusive
Cc1ccccc1CC(=O)N1CCN(C(=O)c2ccco2)CC1	Pf growth 96h inconclusive
Cc1ccc(NC(=O)NCCCN2CCCC2=O)cc1	CHX counter 14 (no result: Pf growth 48h)
Cc1noc(C)c1S(=O)(=O)NCCCN1CCN(Cc2ccccc2)CC1	Pf growth 96h 4.65µM
Cc1ccc(N2C(=O)NC(=O)/C(=C/c3cnc(-c4ccccc4)nc3)C2=O)cc1C	none
COc1ccnc(Oc2ccccc2)c1C#N	none
COc1ccc(CCN2CC(C(=O)N(C)CC(=O)Nc3cccc(F)c3)CC2=O)cc1OC (centres undefined)	none
CCOc1ccc(-n2c(Cc3cc(=O)[nH]c(=O)[nH]3)nnc2SCC(=O)NC2CCCC2)cc1	Pf growth 96h 10.4µM (no result: Pf growth 48h)
Cc1cccc(OC2(c3ccccc3)OC(=O)c3ccccc32)c1C (centres undefined)	Pf growth 48h inconclusive, Pf growth 96h 9.3µM
Cc1ccc2nc(-c3ccc(SCC(=O)O)nc3)[nH]c2c1	Pf growth 96h inconclusive
Cc1cc(C)cc(NC(=O)COC(=O)CCCC2=NS(=O)(=O)c3ccccc3N2)c1	Pf growth 96h inconclusive (no result: NS1 function inh)
CCN(Cc1nc(-c2ccc(Cl)cc2)no1)CC1CCCO1 (centres undefined)	Pf growth 96h inconclusive, CHX counter 14.5
